# According to PubChem BioAssay (NCATS):
# Unmarked numbers belong to inactive results. Results filed as inconclusive are left out. Where a call stands in place of a potency, no number is given. Active and inactive are the calls of the source. Calls follow the shape of the dose curve; as a rule, active = well fitted curve in the direction sought with a large enough effect; inconclusive = small, poorly fitted or top-dose-only effect, or another doubt; inactive = no such curve, though single readings can be large; an effect the other way counts as inactive or inconclusive.
# Assays:
# [1] = biological target: Single-stranded DNA cytosine deaminase (Homo sapiens) (UniProt Q9GZX7); test: Validation qHTS assay for inhibitors of Activation Induced Cytidine Deaminase (AID): AID signal (AID 1347429)
# How it was run: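 AID+UDG coupled FRET deamination; cpds up to 114 uM final; DJC20/DJC23 substrate, 4 hr RT; NaOH stop, 30 min RT; read Ex 540/Em 590.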
# [2] = Primary qHTS for inhibitors of La Crosse Virus (LACV) - induced cell death in SH-SY5Y cells (AID 1508616);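 also: top concentration of the series differs between compounds; higher means more rescue of cells from virus-induced death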
# How it was run: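 Cytopathicity rescue screen: compounds pinned onto SH-SY5Y cells, which are then infected with LACV (MOI 0.01) and held 6 days at 37C. Percent activity is scaled between infected DMSO control and uninfected DMSO control.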
# [3] = biological target: Calcium and integrin-binding protein 1 (Homo sapiens) (UniProt Q99828); test: Validation qHTS for Identification of Calcium Integrin Binding protein 1 (CIB1) Competitor (AID 1508618)
# How it was run: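 CIB1-GST (1 uM final) in 5 mM HEPES pH 7.4, 125 mM NaCl, 5 mM CaCl2, 0.01% Tween20 was preincubated 15 min at room temperature with compound (up to 114 uM), then FITC-alphaIIb peptide (100 nM) added for 15 min; fluorescence polarization read.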
# [4] = Counterscreen qHTS for small molecule stabilizers of the endoplasmic reticulum resident proteome: GLuc-NoTag assay (AID 1508627);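 also: SH-SY5Y cells given compound then 100 nM thapsigargin to empty ER calcium; series mostly up to about 76 µM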
# How it was run: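 Counterscreen line: SH-SY5Y-GLuc-NoTag cells, treated with compound 19 hr before a 4 hr, 100 nM thapsigargin calcium depletion. Secreted Gaussia luciferase in the medium was measured by luminescence after coelenterazine was added (0.07x final), with cells unlysed.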
# [5] = Confirmatory qHTS for small molecule stabilizers of the endoplasmic reticulum resident proteome: Secreted ER Calcium Modulated Protein (SERCaMP) assay (AID 1508628); also: series mostly up to about 76 µM; nearly all actives have a fitted effect of over 40% in size
# How it was run: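 GLuc-SERCaMP-expressing SH-SY5Y cells, pretreated 16 h with compound, are challenged with thapsigargin to empty ER calcium stores; after 4 h, coelenterazine is added directly to the medium and luminescence is imaged.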
# [6] = Cell Viability qHTS for small molecule stabilizers of the endoplasmic reticulum resident proteome (AID 1508629); settings: cell viability counter-screen, 100 nM thapsigargin for final 4 h;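 also: human SH-SY5Y neuroblastoma cells carrying the GLuc-SERCaMP reporter; compound exposure about 46 h in total before the viability read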
# [7] = Primary qHTS for small molecule stabilizers of the endoplasmic reticulum resident proteome: Secreted ER Calcium Modulated Protein (SERCaMP) assay (AID 1508630)
# How it was run: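 The SH-SY5Y reporter protocol was run at 3 concentrations up to 38.3 uM (primary) or 11 concentrations (follow-up): 16 h compound, 100 nM thapsigargin for 4 h, then extracellular luciferase luminescence.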
# Papain (Carica papaya) = Papain (Carica papaya) (UniProt P00784); test: Primary qHTS assay for inhibitors of the protease papain (AID 1645873);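 also: papain turnover of Z-FR-AMC read as the AMC fluorescence gain over 10 min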; also: potency is read from the fitted curve at half-maximal effect
# [8] = biological target: Calcium and integrin-binding protein 1 (Homo sapiens) (UniProt Q99828); test: Primary qHTS for Identification of Calcium Integrin Binding Protein 1 (CIB1) Competitor (AID 1508620);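 also: GST tagged CIB1 binding a fluorescein labelled alphaIIb integrin peptide tracer; top concentration of the series differs between compounds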
# How it was run: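 CIB1-GST (1 uM final) and compound incubated 15 min at room temperature before adding FITC-alphaIIb peptide tracer (100 nM final). Competition for binding read by fluorescence polarization (ex 480, em 540) after another 15 min at room temperature.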
# Papain (Carica papaya), sequence (P00784 whole entry, looked up): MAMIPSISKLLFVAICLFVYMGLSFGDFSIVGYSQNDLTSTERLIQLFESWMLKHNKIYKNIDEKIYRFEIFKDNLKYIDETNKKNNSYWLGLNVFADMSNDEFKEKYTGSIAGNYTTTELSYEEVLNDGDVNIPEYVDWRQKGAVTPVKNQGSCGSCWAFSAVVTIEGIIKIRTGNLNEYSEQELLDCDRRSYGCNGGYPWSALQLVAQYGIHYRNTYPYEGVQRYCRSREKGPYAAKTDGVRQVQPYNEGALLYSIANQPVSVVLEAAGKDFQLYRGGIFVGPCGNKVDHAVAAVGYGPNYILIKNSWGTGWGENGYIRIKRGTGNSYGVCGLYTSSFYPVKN
# Single-stranded DNA cytosine deaminase (Homo sapiens), sequence (Q9GZX7 whole entry, looked up): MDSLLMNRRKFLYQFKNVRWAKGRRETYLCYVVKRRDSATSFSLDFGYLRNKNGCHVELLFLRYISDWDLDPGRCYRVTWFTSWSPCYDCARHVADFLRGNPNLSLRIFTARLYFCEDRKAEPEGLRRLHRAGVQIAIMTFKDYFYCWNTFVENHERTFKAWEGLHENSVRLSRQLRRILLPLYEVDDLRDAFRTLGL
# Calcium and integrin-binding protein 1 (Homo sapiens), sequence (Q99828 whole entry, looked up): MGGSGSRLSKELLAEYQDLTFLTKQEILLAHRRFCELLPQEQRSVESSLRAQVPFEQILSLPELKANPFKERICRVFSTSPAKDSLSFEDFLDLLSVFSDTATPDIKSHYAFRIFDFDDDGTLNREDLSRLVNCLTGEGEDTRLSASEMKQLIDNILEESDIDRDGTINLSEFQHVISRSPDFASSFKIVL
SMILES,Potency [1],Potency [2],Potency [3],Potency [4],Potency [5],max response [6] [%],Potency [7],Potency (Papain (Carica papaya)),outcome [8]
NC1CCN(O)C1=O (stereo unspecified),inactive,inactive,inactive,,,,,,
COc1ccc(CCN(C)CCc2ccc(OC)c(OC)c2)cc1OC,inactive,inactive,inactive,inactive,inactive,1.86,inactive,inactive,
COc1cccc(OC)c1OCCNCC1CSc2ccccc2O1 (stereo unspecified),inactive,inactive,inactive,,,,inactive,,
COc1ccc(C(=O)NCc2cccnc2)cc1C(=O)NCc1cccnc1,inactive,inactive,inactive,,,,inactive,inactive,
NC(N)=NC(N)=Nc1ccccc1,inactive,inactive,inactive,inactive,inactive,,,inactive,
CCCCCCCCCCCCCCC[C@H](O)[C@H](N)CO,inactive,inactive,inactive,inactive,inactive,-0.696,,inactive,
NC(C(=O)N[C@@H]1C(=O)N2C(C(=O)O)=C(Cl)CS[C@H]12)c1ccccc1 (stereo partly specified),inactive,inactive,inactive,,,,,,
O=C(O)CCC(=O)N1CCCC1C(=O)O (stereo unspecified),inactive,inactive,inactive,inactive,inactive,,,inactive,
Cc1nc(N=Nc2ccc(S(=O)(=O)O)cc2S(=O)(=O)O)c(COP(=O)(O)O)c(C=O)c1O,inactive,inactive,inactive,inactive,inactive,,,inactive,
Nc1ncnc2c1c(-c1ccc(Oc3ccccc3)cc1)cn2C1CCCC1,inactive,inactive,inactive,,,,inactive,inactive,inactive
CCC1(O)CC2CN(CCc3c([nH]c4ccccc34)[C@@](C(=O)OC)(c3cc4c(cc3OC)N(C)C3[C@]45CCN4CC=C[C@@](CC)([C@@H](OC(C)=O)[C@]3(O)C(=O)OC)[C@H]45)C2)C1 (stereo partly specified),inactive,inactive,,,,,,,
O=c1[nH]c(=S)[nH]c(-c2ccccc2)c1Cc1c(O)ccc2ccccc12,inactive,inactive,inactive,,,,inactive,,
COc1cc(C(O)CO)ccc1O (stereo unspecified),inactive,inactive,inactive,,,,inactive,inactive,
COC(=O)[C@H](NC(=O)c1cc(-c2ccccc2)nc2ccccc12)c1ccccc1,inactive,inactive,inactive,,,,inactive,,
CC(N)(Cc1ccc(O)c(O)c1)C(=O)O (stereo unspecified),inactive,inactive,inactive,,,,,,
CCCc1c(OCCCOc2ccc(OCC(=O)O)cc2)ccc(C(C)=O)c1O,inactive,inactive,,,,,,,
CC(N)(Cc1ccc(O)cc1)C(=O)O (stereo unspecified),inactive,inactive,inactive,,,,inactive,inactive,

SMILES,Potency [1],Potency [2],Potency [3],Potency [4],Potency [5],max response [6] [%],Potency [7],Potency (Papain (Carica papaya)),outcome [8]
Cn1ccnc1,inactive,inactive,inactive,,,,inactive,inactive,
CC(/C=C/c1cccc(Oc2ccc(F)cc2)c1)N(O)C(N)=O (stereo unspecified),inactive,inactive,inactive,,,,inactive,,
COc1ccc(CCn2nnnc2C2(c3ccc(C)cc3)CC2)cc1,inactive,inactive,inactive,,,,inactive,,
CCCCCCN(CCCCCC)C(=O)Cc1c(-c2ccc(F)cc2)[nH]c2ccccc12,inactive,inactive,inactive,,,,inactive,,
O=S(=O)(c1cccc2c(Cl)cccc12)N1CCCNCC1,inactive,inactive,inactive,inactive,inactive,,,inactive,
CN1CCc2cc(Cl)c(O)cc2[C@@H](c2ccccc2)C1,inactive,inactive,inactive,,inactive,,inactive,,
C[C@]12C=CC(=O)C=C1CC[C@@H]1C2=CC[C@]2(C)[C@@H](C(=O)CN3CCN(c4cc(N5CCCC5)nc(N5CCCC5)n4)CC3)CC[C@@H]12,inactive,inactive,inactive,inactive,,,,,
N#CC(C#N)=C(N)/C(C#N)=C/c1ccc(O)cc1,inactive,inactive,inactive,,,,inactive,,
NC(=Nc1ccccc1)NC(=O)c1nc(Cl)c(N)nc1N,inactive,inactive,inactive,inactive,inactive,,,25.1 µM (active),
O=C(c1ccc2c(c1)OCCO2)N1CCCCC1,inactive,inactive,inactive,,,,inactive,inactive,
Nn1nnc2ccccc21,inactive,inactive,inactive,,,,inactive,inactive,
NOCC(=O)O,inactive,inactive,inactive,,,,inactive,inactive,
NC1CONC1=O (stereo unspecified),inactive,inactive,inactive,,,,inactive,inactive,
c1ccc2c(c1)CCC[C@H]2Nc1nc2ccccc2[nH]1,inactive,inactive,inactive,,,,inactive,inactive,
[Li+],inactive,inactive,inactive,,,,inactive,inactive,
COc1ccc2c(c1)CCC1C2CC[C@@]2(C)C1CC[C@@H]2NCCCCCCN1C(=O)C=CC1=O (stereo partly specified),inactive,inactive,inactive,,,,inactive,inactive,
